Records with an inconclusive call do not appear. Active and inactive are the calls of the source. The call rests on the fitted dose curve; in most records, active means well fitted curve in the direction sought with a large enough effect in the repeat runs; inconclusive means weak or mixed curves; inactive means no such curve, though single readings can be large; an effect the other way counts as inactive or inconclusive.
What was measured:
[1] = qHTS assay to identify small molecule antagonists of the glucocorticoid receptor (GR) signaling pathway - cell viability counter screen (AID 720693); further: nearly all actives have a fitted effect of over 55% in size
[2] = qHTS assay for identifying genotoxic compounds that show differential cytotoxicity against isogenic chicken DT40 cell lines with known DNA damage response pathways - wild type cell line (AID 743012); further: nearly all actives have a fitted effect of over 60% in size; further: potency means the concentration at half of the fitted maximal effect
How it was run: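 Luminescent ATP viability signal (CellTiter-Glo, 30 min RT) recorded after wild type DT40 cells were incubated with compounds for 40 h at 37 C/5% CO2.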

[3] = qHTS assay for identifying genotoxic compounds that show differential cytotoxicity against isogenic chicken DT40 cell lines with known DNA damage response pathways - Rev3 mutant cell line (AID 743014); further: nearly all actives have a fitted effect of over 55% in size; further: potency means the concentration at half of the fitted maximal effect
[4] = qHTS assay for identifying genotoxic compounds that show differential cytotoxicity against isogenic chicken DT40 cell lines with known DNA damage response pathways - Rad54/Ku70 mutant cell line (AID 743015); further: nearly all actives have a fitted effect of over 60% in size; further: potency means the concentration at half of the fitted maximal effect
[5] = qHTS assay to identify small molecule antagonists of the androgen receptor (AR) signaling pathway - cell viability counter screen (AID 743033; further: nearly all actives have a fitted effect of over 45% in size)
[6] = qHTS assay to identify small molecule antagonists of the androgen receptor (AR) signaling pathway using the MDA cell line - cell viability counter screen (AID 743041; further: nearly all actives have a fitted effect of over 45% in size)
How it was run: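 qHTS viability read-out; MDA-kb2 AR-luc; R1881-stimulated; 16 h exposure at 37C, 0% CO2; CellTiter-Fluor, 30 min; fluorescence intensity.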
On the % scale 0 is the no-effect control and ±100 the full control effect.

Cl/C=C/CCl
inactive: Potency [1] | Potency [2] | Potency [3] | Potency [4] | Potency [5] | Potency [6]

O=C(Cl)CCl
inactive: Potency [1] | Potency [2] | Potency [3] | Potency [4] | Potency [5] | Potency [6]

Oc1ccc(Cc2ccc(O)cc2)cc1
inactive: Potency [1] | Potency [2] | Potency [3] | Potency [4] | Potency [5] | Potency [6]

Oc1ccc2c3c1O[C@H]1[C@@H](O)C=C[C@H]4[C@@H](C2)NCC[C@@]341
inactive: Potency [1] | Potency [2] | Potency [3] | Potency [4] | Potency [5] | Potency [6]

CC(=NC#N)N(C)Cc1ccc(Cl)nc1
inactive: Potency [1] | Potency [2] | Potency [3] | Potency [4] | Potency [5] | Potency [6]

CC(C)(C)C(=O)Cl
inactive: Potency [1] | Potency [2] | Potency [3] | Potency [4] | Potency [5] | Potency [6]

CN(C)C1CCCCC1
inactive: Potency [1] | Potency [2] | Potency [3] | Potency [4] | Potency [5] | Potency [6]

CCCC(C)C1(CC)C(=O)N=C(S)NC1=O (stereo unspecified)
inactive: Potency [1] | Potency [2] | Potency [3] | Potency [4] | Potency [5] | Potency [6]

COC(=O)c1ccccc1CS(=O)(=O)NC(=O)Nc1nc(OC)cc(OC)n1
inactive: Potency [1] | Potency [2] | Potency [3] | Potency [4] | Potency [5] | Potency [6]

CCCC[N+](=O)[O-]
inactive: Potency [1] | Potency [2] | Potency [3] | Potency [4] | Potency [5] | Potency [6]

O=C(NC(O)C(Cl)(Cl)Cl)NC(O)C(Cl)(Cl)Cl (stereo unspecified)
inactive: Potency [1] | Potency [2] | Potency [3] | Potency [4] | Potency [5] | Potency [6]

NC(=O)OCCCc1ccccc1
active: Potency [2] 13.3 µM | Potency [3] 11.9 µM | Potency [4] 29.8 µM
inactive: Potency [1] | Potency [5] | Potency [6]

O=C(Cl)C(Cl)(Cl)Cl
inactive: Potency [1] | Potency [2] | Potency [3] | Potency [4] | Potency [5] | Potency [6]

COc1ccc(CN2CCNCC2)c(OC)c1OC
inactive: Potency [1] | Potency [2] | Potency [3] | Potency [4] | Potency [5] | Potency [6]

ClC(Cl)(Cl)Cl
inactive: Potency [1] | Potency [2] | Potency [3] | Potency [4] | Potency [5] | Potency [6]

O=C1CC(=O)NC(=O)N1
inactive: Potency [1] | Potency [2] | Potency [3] | Potency [4] | Potency [5] | Potency [6]

BrCCc1ccccc1
inactive: Potency [1] | Potency [2] | Potency [3] | Potency [4] | Potency [5] | Potency [6]

O=c1[nH]oc2c1CCNC2
inactive: Potency [1] | Potency [2] | Potency [3] | Potency [4] | Potency [5] | Potency [6]

CC(C)[C@]12CC(=O)[C@H](C)[C@H]1C2
inactive: Potency [1] | Potency [2] | Potency [3] | Potency [4] | Potency [5] | Potency [6]

CN(C)CCN(C)C
inactive: Potency [1] | Potency [2] | Potency [3] | Potency [4] | Potency [5] | Potency [6]

CCCC(C)(COC(N)=O)COC(N)=O
inactive: Potency [1] | Potency [2] | Potency [3] | Potency [4] | Potency [5] | Potency [6]

O=C(Cl)OCc1ccccc1
inactive: Potency [1] | Potency [2] | Potency [3] | Potency [4] | Potency [5] | Potency [6]

COc1ccc2c(C(=O)c3ccc(Cl)cc3)c(C)n(CC(=O)O)c2c1
inactive: Potency [1] | Potency [2] | Potency [3] | Potency [4] | Potency [5] | Potency [6]

CCCCCCCCBr
inactive: Potency [1] | Potency [2] | Potency [3] | Potency [4] | Potency [5] | Potency [6]

CC(C)[N+](C)(CCC(C(N)=O)(c1ccccc1)c1ccccc1)C(C)C
inactive: Potency [1] | Potency [2] | Potency [3] | Potency [4] | Potency [5] | Potency [6]

CC(C)(C)NC[C@H](O)c1ccc(O)cc1Cl
inactive: Potency [1] | Potency [2] | Potency [3] | Potency [4] | Potency [5] | Potency [6]

C=CCc1cc(OC)c2c(c1)OCO2
inactive: Potency [1] | Potency [2] | Potency [3] | Potency [4] | Potency [5] | Potency [6]

C=C(Cl)CCl
inactive: Potency [1] | Potency [2] | Potency [3] | Potency [4] | Potency [5] | Potency [6]

O=c1[nH]c2ccccc2o1
inactive: Potency [1] | Potency [2] | Potency [3] | Potency [4] | Potency [5] | Potency [6]

CCCN1CCC[C@@H]2Cc3nc(N)ncc3C[C@H]21
inactive: Potency [1] | Potency [2] | Potency [3] | Potency [4] | Potency [5] | Potency [6]

CN(C)CCc1c[nH]c2cccc(OP(=O)(O)O)c12
inactive: Potency [1] | Potency [2] | Potency [3] | Potency [4] | Potency [5] | Potency [6]

O=C(O)c1c(Cl)ccc2cc(Cl)cnc12
inactive: Potency [1] | Potency [2] | Potency [3] | Potency [4] | Potency [5] | Potency [6]

COP(=O)(OC)O/C(C)=C/C(=O)N(C)C
inactive: Potency [1] | Potency [2] | Potency [3] | Potency [4] | Potency [5] | Potency [6]

BrCC1CO1 (stereo unspecified)
active: Potency [3] 61.4 µM
inactive: Potency [1] | Potency [2] | Potency [4] | Potency [5] | Potency [6]

CN(CCO)CCO
inactive: Potency [1] | Potency [2] | Potency [3] | Potency [4] | Potency [5] | Potency [6]

CC(Cl)(Cl)Cl
inactive: Potency [1] | Potency [2] | Potency [3] | Potency [4] | Potency [5] | Potency [6]

CCC1(c2cccc(O)c2)CCCCN(C)C1 (stereo unspecified)
inactive: Potency [1] | Potency [2] | Potency [3] | Potency [4] | Potency [5] | Potency [6]

CCC(C(N)=O)N1CCCC1=O (stereo unspecified)
inactive: Potency [1] | Potency [2] | Potency [3] | Potency [4] | Potency [5] | Potency [6]

O=CCCl
inactive: Potency [1] | Potency [5] | Potency [6]
active: Potency [2] 19.3 µM | Potency [3] 0.217 µM | Potency [4] 27.3 µM

O=C(O)CBr
inactive: Potency [1] | Potency [2] | Potency [3] | Potency [4] | Potency [5] | Potency [6]

CS(=O)(=O)Cl
inactive: Potency [1] | Potency [2] | Potency [3] | Potency [4] | Potency [5] | Potency [6]

Brc1c(Br)c(Br)c(Br)c(Br)c1Br
inactive: viability change, negative = cytotoxic [1] -0.032% [at 7.04 µM] | activity change, negative = cytotoxicity [2] -12.6% [at 8.52 µM] | activity, negative = cytotoxicity [3] 4.56% [at 8.53 µM] | activity change, negative = cytotoxicity [4] 8.63% [at 8.55 µM] | activity change, negative = cytotoxicity [5] -0.0996% [at 7.04 µM] | viability change, negative = cytotoxic [6] 1.47% [at 8.47 µM]

Cc1ccc(-c2nc3ccc(C)cn3c2CC(=O)N(C)C)cc1
inactive: Potency [1] | Potency [2] | Potency [3] | Potency [4] | Potency [5] | Potency [6]

CC#Cc1cc(C)nc(Nc2ccccc2)n1
active: Potency [2] 54.4 µM | Potency [3] 61.1 µM | Potency [4] 54.4 µM
inactive: Potency [1] | Potency [5] | Potency [6]

CCN[C@H](C)Cc1cccc(C(F)(F)F)c1
active: Potency [2] 60.9 µM | Potency [3] 30.5 µM | Potency [4] 54.3 µM
inactive: Potency [1] | Potency [5] | Potency [6]

O=C(Cl)C(Cl)Cl
inactive: Potency [1] | Potency [2] | Potency [3] | Potency [4] | Potency [5] | Potency [6]

C=CC(=O)OCCN(C)C
inactive: Potency [1] | Potency [2] | Potency [3] | Potency [4] | Potency [5] | Potency [6]

CCCCOC(C)=O
inactive: Potency [1] | Potency [2] | Potency [3] | Potency [4] | Potency [5] | Potency [6]

ClCC1CO1 (stereo unspecified)
inactive: Potency [1] | Potency [2] | Potency [3] | Potency [4] | Potency [5] | Potency [6]

C/C=C/CC#N
inactive: Potency [1] | Potency [2] | Potency [3] | Potency [4] | Potency [5] | Potency [6]

CCCCCCC1CCOC1=O (stereo unspecified)
inactive: Potency [1] | Potency [2] | Potency [3] | Potency [4] | Potency [5] | Potency [6]

O=C(Cl)c1ccccc1
inactive: Potency [1] | Potency [2] | Potency [3] | Potency [4] | Potency [5] | Potency [6]

CC1N=C(N)OC1c1ccccc1 (stereo unspecified)
inactive: Potency [1] | Potency [2] | Potency [3] | Potency [4] | Potency [5] | Potency [6]

O=C1CCCCC1Cl (stereo unspecified)
inactive: Potency [1] | Potency [2] | Potency [3] | Potency [4] | Potency [5] | Potency [6]

CCOP(=O)(CN(CCO)CCO)OCC
inactive: Potency [1] | Potency [2] | Potency [3] | Potency [4] | Potency [5] | Potency [6]

CCOc1cc(OP(=S)(OC)OC)nc(CC)n1
inactive: Potency [1] | Potency [2] | Potency [3] | Potency [4] | Potency [5] | Potency [6]

N[C@@H](Cc1ccc(Oc2cc(I)c(O)c(I)c2)c(I)c1)C(=O)O
inactive: Potency [1] | Potency [2] | Potency [3] | Potency [4] | Potency [5] | Potency [6]

NNC(N)=O
inactive: Potency [1] | Potency [2] | Potency [3] | Potency [4] | Potency [5] | Potency [6]

CC(C)NCC(O)c1ccc([N+](=O)[O-])cc1 (stereo unspecified)
inactive: Potency [1] | Potency [2] | Potency [3] | Potency [4] | Potency [5] | Potency [6]

CC(O)CCl (stereo unspecified)
inactive: Potency [1] | Potency [2] | Potency [3] | Potency [4] | Potency [5] | Potency [6]

C=CC=O
inactive: Potency [1] | Potency [2] | Potency [3] | Potency [4] | Potency [5] | Potency [6]

Cc1cccc2sc3nncn3c12
inactive: Potency [1] | Potency [2] | Potency [3] | Potency [4] | Potency [5] | Potency [6]

N#CN
inactive: Potency [1] | Potency [2] | Potency [3] | Potency [4] | Potency [5] | Potency [6]

c1ccc2c(c1)CCNC2
inactive: Potency [1] | Potency [2] | Potency [3] | Potency [4] | Potency [5] | Potency [6]

CC1NCCOC1c1ccccc1 (stereo unspecified)
inactive: Potency [1] | Potency [2] | Potency [3] | Potency [4] | Potency [5] | Potency [6]

CN1C(=O)COc2c(C(=O)NC3CN4CCC3CC4)cc(Cl)cc21 (stereo unspecified)
inactive: Potency [1] | Potency [2] | Potency [3] | Potency [4] | Potency [5] | Potency [6]

C=C1C[C@@H]2[C@H](CC[C@]3(C)C(=O)CC[C@@H]23)[C@@]2(C)C=CC(=O)C=C12
active: Potency [2] 7.5 µM | Potency [3] 11.9 µM | Potency [4] 13.3 µM
inactive: Potency [1] | Potency [6]
